A selection: hits, their analogues and other compounds. The true share with any hit is near 27%.
sEH inhibitor: inhibitors of human soluble epoxide hydrolase; recombinant human sEH enzymatic activity assay; P34913; inhibition, % at 2 µM; 91,000 compounds, 0.34% hits; in the data active = inhibition above about 80%
CYP2C9 inhib: blocks human cytochrome P450 2C9 | P11712 | CYP2C9 Supersomes, luciferin-H conversion, luminescence | inhibition, % at 5 µM | 96,000 compounds, 20% hits;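 active = blocking of liver enzyme CYP2C9 beyond about 50% at 5 µM, limit read from the data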
CYP2C9 act: increases human cytochrome P450 2C9 activity; recombinant CYP2C9, luciferin-H conversion, luminescence; stronger effect = higher value; factor 1 = untreated enzyme, 0 = blocked; activation factor at 5 µM; 96,000 compounds, 1.4% hits; AID 1024;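 active = activation factor of 2 or more for CYP2C9 at a 5 µM dose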;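 note: 0 = sulfaphenazole-blocked wells and 1 = vehicle-only wells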
CYP2C19 activ: increases human CYP2C19 enzyme activity; recombinant CYP2C19, luciferin-H EGE luminescence; stronger effect = higher value; 0 = fully inhibited enzyme, 1 = untreated enzyme; activation factor at 5 µM; 96,000 tested, under 10 active;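 active = activation factor of at least 2 at 5 µM in the primary screen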;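 note: 0 = wells with 2.5 mM tranylcypromine and 1 = vehicle-only wells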
Target sequence (P33261 whole entry, looked up): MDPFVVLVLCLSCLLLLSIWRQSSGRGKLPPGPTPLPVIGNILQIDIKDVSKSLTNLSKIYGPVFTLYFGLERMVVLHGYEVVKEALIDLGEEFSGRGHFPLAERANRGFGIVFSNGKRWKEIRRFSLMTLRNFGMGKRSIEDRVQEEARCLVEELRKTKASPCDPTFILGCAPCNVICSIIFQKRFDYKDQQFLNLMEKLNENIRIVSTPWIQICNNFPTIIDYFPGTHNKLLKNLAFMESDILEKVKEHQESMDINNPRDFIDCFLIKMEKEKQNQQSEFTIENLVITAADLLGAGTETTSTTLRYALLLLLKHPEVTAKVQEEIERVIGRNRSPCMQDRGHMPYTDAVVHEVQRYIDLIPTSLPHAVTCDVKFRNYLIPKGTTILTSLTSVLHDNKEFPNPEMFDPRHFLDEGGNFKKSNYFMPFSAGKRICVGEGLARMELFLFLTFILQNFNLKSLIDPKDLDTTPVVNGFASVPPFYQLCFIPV
CYP2C19 inh: blocks human cytochrome P450 2C19 | P33261 | inhibition, % at 5 µM | 96,000 compounds, 21% hits | CYP2C19 Supersomes, luciferin-H EGE luminescence, 30 min;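 active = CYP2C19 inhibition above a set limit at 5 µM in the primary screen, cut at about 50% in these data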;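 note: plate controls were negative control wells for no effect and 2.5 mM tranylcypromine positive control for full effect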
sEH act: increases human soluble epoxide hydrolase activity; purified human sEH enzymatic activity, activator screen; activation, % at 2 µM; 91,000 compounds, 0.04% hits; AID 717; in the data active = activation above about 37%
Starred values were filed as active, the others as inactive; x = no result given.

SMILES	sEH inhibitor	CYP2C9 inhib	CYP2C9 act	CYP2C19 activ	CYP2C19 inh	sEH act
Cc1ccc(-n2ncc(C#N)c2/N=C/N2CCOCC2)cc1	-3	65*	0.4	0.1	85*	3
CN(c1ccc(C(=O)O)cc1)S(=O)(=O)c1ccccc1	x	10	0.9	0.9	7	x
CCOC(=O)c1cnc2c(-c3ccccc3)cnn2c1N	-6	57*	0.4	0.4	63*	8
CCN(CC)CCOC(=O)c1ccc(NC(=O)COc2cc(=O)n(CC)c3ccccc23)cc1	34	52*	0.5	0.3	66*	-35
COc1ccc(C(=O)O/N=C(\C)c2ccccc2)cc1	4	88*	0.1	0.5	52*	-2
CCOc1ccc(C(O)c2nccn2Cc2ccccc2)cc1 (centres undefined)	5	35	0.7	0.2	80*	-4
CC(C)Cn1c(SCC(=O)NC(=O)NC2CCCC2)nc2ccccc21	10	43	0.6	0.6	42	-10
Cc1cc(C)c(S(C)(=O)=O)c(S(=O)c2ccc(Cl)cc2)n1 (centres undefined)	2	58*	0.4	1	1	-3
COc1cc(C2CC(=O)N3CN(Cc4ccco4)CSC3=C2C#N)ccc1OCc1ccccc1 (centres undefined)	-4	83*	0.2	0.7	25	5
Cc1cc(C(F)(F)F)nn1Cc1n[nH]c(=S)n1-c1cccc(Cl)c1	2	-10	1.1	1.1	-7	-2
COc1ccc(NC(=O)c2ccccc2NS(C)(=O)=O)cc1OC	7	57*	0.4	1	1	-5
CC(=O)N1CCN(C2c3cccc4cccc(c34)C2NS(=O)(=O)c2ccccc2)CC1 (centres undefined)	10	68*	0.3	0.3	74*	-8
O=C(NCc1ccccc1)C(c1ccc(F)cc1)N(Cc1ccco1)C(=O)c1ccccn1 (centres undefined)	-12	23	0.8	0.4	62*	16
CCN(CC)C(=O)CSCC(=O)Nc1ccccc1	-2	-3	1	0.4	57*	1
CN(C)c1oc(-c2ccco2)nc1C#N	1	0	1	1	-1	3
Cc1ccc(NC(=O)COc2ccc(-n3cnnn3)cc2)cc1C	9	x	x	x	x	-7
CN1CCN(CC(=O)O)CC1	7	54*	0.5	0.9	8	-9
O=C1CCC([N+](=O)[O-])C(c2cccc(Cl)c2Cl)N1 (centres undefined)	10	11	0.9	1.1	-11	-10
O=C(CC(=O)NCc1cccnc1)NCc1cccnc1	2	3	1	0.8	15	-2
COC(=O)c1ccc(OC)cc1OCC(=O)N1CCN(c2ccc(F)cc2)CC1	-15	32	0.7	0.4	64*	18
CCOc1ccc(C2C(C#N)=C(N)SC(N)=C2C#N)cc1OCC	x	84*	0.2	0.4	58*	x
Cn1c(NCc2ccccc2)nc2c1c(=O)n(Cc1ccc(Br)cc1)c(=O)n2C	x	97*	0	0.1	89*	x
Cc1ccc(OCC(=O)N(C)CCc2ccccn2)cc1	x	6	0.9	0.6	39	x
CCN(CCCNC(=O)CN1C(=O)COc2ccccc21)c1cccc(C)c1	20	67*	0.3	0.2	82*	-19
CC(=O)NC1CC2CCCC(C1)N2S(=O)(=O)c1cccc(F)c1 (centres undefined)	11	-28	1.3	0.5	47	-10
SMILES	sEH inhibitor	CYP2C9 inhib	CYP2C9 act	CYP2C19 activ	CYP2C19 inh	sEH act
CC1CCCN(S(=O)(=O)c2cc(Cl)ccc2Cl)C1 (centres undefined)	-11	-142	2.4*	0	96*	11
CC(=N\O)/C(CN(C)C)=N/O	-10	6	0.9	1	4	8
COc1cccc(NC(=O)c2ccccc2NS(C)(=O)=O)c1	-11	65*	0.3	0.9	9	6
COc1ccc(NC(=O)CSc2n[nH]c(N)n2)c([N+](=O)[O-])c1	2	13	0.9	1	-1	1
O=C(Nc1ccn(Cc2ccccc2F)n1)c1ccc(COc2cc(Cl)ccc2Cl)o1	7	91*	0.1	0.4	61*	-6
CS(=O)(=O)Nc1ccccc1C(=O)c1ccccc1	-6	-19	1.2	0.4	61*	8
CCOC(=O)c1cnc(-c2ccccc2)[nH]c1=O	-11	55*	0.5	0.9	11	10
COC(=O)c1sccc1NC(=O)C12CC3CC(CC(C3)C1)C2	5	x	x	x	x	-3
O=C(OCCN=C1NS(=O)(=O)c2ccccc21)C1CC(=O)N(c2ccc(Cl)cc2)C1 (centres undefined)	-6	63*	0.4	0.6	44	4
Cn1c(-c2ccc(F)cc2)cnc1SCC(=O)Nc1ccccc1N1CCOCC1	7	46	0.5	0.3	68*	-8
COc1ccccc1-c1c(C)c(C)nc(N)c1C#N	9	1	1	0.9	13	-9
Cc1ccc(CNC(=O)[C@@H]2CCC(=O)N2Cc2ccco2)cc1	-6	4	1	0.7	32	4
Cc1ccccc1S(=O)(=O)Cc1ccc(C(=O)NCCN2CCN(Cc3ccccc3)CC2)o1	x	50	0.5	0.9	12	x
Cc1c(=O)n(OCc2c(F)cccc2F)c2ccccc2[n+]1[O-]	-15	x	x	x	x	15
COc1cccc(CNCCOCCO)c1OC	-4	-8	1.1	1	3	3
NS(=O)(=O)c1ccc(CCNC(=O)C2CCCN2C(=O)OCc2ccccc2)cc1 (centres undefined)	8	-7	1.1	1	1	-8
COc1ccc(CNC2CCCCC2C)c(OC)c1 (centres undefined)	x	7	0.9	0.4	62*	x
COc1ccccc1C(=O)Nc1cccc(N(C)S(C)(=O)=O)c1	-10	x	x	x	x	9
Cc1cc(C)cc(NS(=O)(=O)c2cnc(Cl)c(Cl)c2)c1	12	86*	0.1	0	100*	-10
O=C(NCCCN1CCOCC1)c1csc2c1CCCC2	3	-21	1.2	1	-5	-2
CCOC(=O)c1c(-c2ccccc2)csc1NC(=O)c1nn(CC)cc1Br	0	10	0.9	0.9	10	3
CN(C)c1nc(Oc2ccc(N)cc2)nc(N(C)C)n1	4	14	0.9	0.7	32	-8
